# Whole data set: some 33,000 sequences, median “E-score (-0.5 to 0.5)” near -0.032, cut for the highest 2% near 0.36. For the sample, the highest values were picked, then their nearest neighbours and some sequences at random.
# Target: T1, Sko1 (UniProt Q02100)
# T1 sequence: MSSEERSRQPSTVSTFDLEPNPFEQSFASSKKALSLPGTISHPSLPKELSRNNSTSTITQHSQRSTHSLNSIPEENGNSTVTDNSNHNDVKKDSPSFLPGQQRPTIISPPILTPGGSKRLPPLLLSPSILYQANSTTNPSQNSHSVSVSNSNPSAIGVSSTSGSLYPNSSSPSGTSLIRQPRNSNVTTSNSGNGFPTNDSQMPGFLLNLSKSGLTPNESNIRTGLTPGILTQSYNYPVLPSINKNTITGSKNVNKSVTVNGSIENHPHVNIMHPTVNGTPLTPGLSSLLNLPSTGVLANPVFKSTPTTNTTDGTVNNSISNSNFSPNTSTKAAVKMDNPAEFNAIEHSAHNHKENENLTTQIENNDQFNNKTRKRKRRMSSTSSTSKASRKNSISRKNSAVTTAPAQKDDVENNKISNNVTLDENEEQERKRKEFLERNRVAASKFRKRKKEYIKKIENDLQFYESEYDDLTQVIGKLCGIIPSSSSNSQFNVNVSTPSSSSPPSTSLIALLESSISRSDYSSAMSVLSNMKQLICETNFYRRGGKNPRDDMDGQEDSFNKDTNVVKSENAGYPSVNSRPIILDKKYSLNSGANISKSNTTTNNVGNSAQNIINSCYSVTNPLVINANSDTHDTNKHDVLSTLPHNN
# Assay: PBM E-score (8-mer binding enrichment) (E-score (-0.5 to 0.5)); higher = stronger / more preferred TF binding
# Details: protein concentration: 200 nM; construct: GST-full length
# Description: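 Universal 'all 10-mer' protein binding microarrays (Agilent AMADID 015681) probed with GST-tagged S. cerevisiae TFs (full-length or DBD) made by in vitro transcription/translation (PURExpress), about 100-200 nM. Bound TF was detected with fluorescent anti-GST. Each ungapped 8-mer (which stands for itself and its reverse complement) is scored by the PBM enrichment score (E-score), a modified Wilcoxon-Mann-Whitney statistic from -0.5 to +0.5, computed with the Universal PBM Analysis Suite. Scale: above 0.35 generally sequence-specific binding.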
row,Sequence,PBM E-score
1,GCAGTCAA,-0.262
2,GACACTTA,-0.00276
3,GGTTTGAC,0.0235
4,GGGCGCTA,-0.0254
5,AAGAAGTG,-0.0945
6,GCCTGTCA,-0.157
7,AAAGTCTT,0.0148
8,AATGTCGA,0.217
9,CTAATTGC,0.104
10,ACGCCCTC,-0.134
11,CCCACGGA,-0.0825
12,ACGTCCAC,0.314
13,CGATTACC,-0.0987
14,TAGGTTCA,-0.0685
15,AATCAAAC,0.229
16,GTGCGTTA,0.259
17,GTACCCCA,-0.19
18,ACCTCCAA,-0.189
19,GACACGGC,-0.0578
20,ATCCACGC,-0.0735
21,AGACGTCT,0.271
22,GTACGTAC,0.44
23,CACTTACC,0.109
24,GCGTCAGA,0.364
25,CGACGTAC,0.412

row,Sequence,PBM E-score
1,ATGTGCAC,-0.0142
2,GACCTGGC,-0.297
3,ATGTGTTG,0.203
4,CGTTTAAA,0.277
5,GATTCGTA,0.251
6,AGTCATAG,-0.0111
7,ATAGGTCG,-0.195
8,AACGTTAA,0.243
9,ACGTATTG,0.464
10,CGCGTGTA,0.227
11,CTACATCC,-0.0667
12,ACGTGATC,0.432
13,AAGCACGA,0.0735
14,AACTCCAG,-0.205
15,ATCATAGA,0.205
16,AGCGAACC,0.0124
17,ACGTATTA,0.468
18,CGGGGCGC,-0.313
19,CCCGGGTC,-0.204
20,CCGCGGGA,-0.201
21,ACGTGTAC,0.409
22,TAGAGAGA,-0.0704
23,ACGGCCCA,-0.317
24,AGAGACGA,0.0256
25,ATACGACA,0.363

row,Sequence,PBM E-score
1,AATGCTTA,-0.1
2,CTTGATGC,-0.116
3,GCGTATGA,0.337
4,AACACAAA,0.0722
5,CTTACATC,0.202
6,CTCGTCAC,0.38
7,AGTCATTC,0.135
8,ACTACGAA,0.289
9,AAACGGGC,-0.131
10,ACGTCTTC,0.389
11,AACTCAGG,-0.0444
12,GACGTGCA,0.389
13,TAACGTTA,0.302
14,AGCGGTTG,-0.0753
15,AACGTGTA,0.247
16,ACATGGTA,0.00395
17,AGTACGTA,0.474
18,ATGACGGC,0.285
19,GGACGTGA,0.181
20,ACGTAAAA,0.463
21,ACACGGGT,-0.189
22,AAATTCGT,0.339
23,CTCATTAA,0.0254
24,ACGCAACG,0.377
25,AACGACGT,0.411

row,Sequence,PBM E-score
1,ACCGGCCT,-0.0244
2,GCACGCAA,0.252
3,ACGGAGCA,-0.116
4,GACGTGTA,0.374
5,ACCGTACG,0.145
6,AAATTGAG,-0.0473
7,ATACGTAC,0.473
8,GTAATTTA,0.366
9,GGTAAAAA,0.0275
10,ACCCGTCG,-0.238
11,AATTACGG,0.26
12,AGAGGGTA,-0.035
13,AGTACGGA,-0.0994
14,ACTGGTTA,0.0712
15,AACCACGC,0.111
16,CACTTCCA,0.109
17,ACGCCACC,0.0629
18,CGTCAAAA,0.36
19,ACGTGCCG,0.243
20,GTACGTAA,0.487
21,ACCGCATC,-0.161
22,ATCTGTAG,-0.0704
23,AATGGCGC,-0.0228
24,GAGAAACC,-0.146
25,ACCAAGCT,0.0443

row,Sequence,PBM E-score
1,CATACGAA,0.308
2,AAAGCTTA,0.141
3,ACGTGGCG,0.368
4,ATCATTAA,0.239
5,TCGACGCA,0.0313
6,CGTAATAG,0.435
7,AAGACGAG,-0.189
8,ATACATCA,0.382
9,TATCAGCA,0.0232
10,AGCGTCAG,0.154
11,GTCCGTCA,0.179
12,CTGACCTC,-0.296
13,AAGCTACG,0.251
14,CTACGCAA,0.414
15,TGGCCCAA,-0.0707
16,AGCCAATG,-0.049
17,GTCTGCAC,-0.118
18,ACACCTAC,-0.0103
19,CCACTCAG,-0.212
20,CGTGACAA,0.188
21,AAAGAACG,0.143
22,GGGCGTAA,-0.0261
23,AACTTTAC,0.171
24,GGACGTAC,0.275
25,ACTTTCAA,0.0541

row,Sequence,PBM E-score
1,ACCATTGA,0.0435
2,GGCTTGTA,-0.158
3,ACACGTGA,0.415
4,CCGACTCA,-0.246
5,ACGCGTCA,0.436
6,CCACCTGA,-0.0745
7,ACGTGGAT,0.398
8,CCCGTAAC,-0.105
9,ATCACGTC,0.42
10,CCTGAGGC,-0.278
11,CTGTGCGC,-0.113
12,GCCGTACC,-0.175
13,ACTTAAAA,0.241
14,GTCGTACA,0.0687
15,AATTACAC,0.0946
16,ATCTGAGA,-0.0991
17,AGACGTGC,0.241
18,ACATGACT,-0.0468
19,CGCGTATC,0.232
20,AACGTATC,0.353
21,GACCGCTC,-0.21
22,CAACGTTA,0.257
23,CCGTGATA,-0.0242
24,ATCATTGA,0.272
25,GCTCGTCA,0.351

row,Sequence,PBM E-score
1,ACGTGCAT,0.396
2,CGACATCA,0.355
3,AATTTACG,0.332
4,AGGAGCCC,-0.142
5,CTCTAGGA,-0.335
6,CCGTATCG,-0.171
7,CAGATGGA,-0.0703
8,AAGTCACA,0.0509
9,AACACGCC,-0.0487
10,CGGTCATC,-0.0713
11,GCCAGTGA,-0.0654
12,ACGCCATC,0.376
13,CGTCAAAC,0.253
14,AGATGACC,-0.0804
15,ATATGACG,0.477
16,TAGCGTCA,0.398
17,CATACTCA,0.0384
18,CCGACGTA,0.415
19,CTTTGGGA,-0.187
20,GTCTGGGA,-0.133
21,CTGACGAC,0.342
22,ACCTTTCC,-0.271

# Source: the supplement of paper PMC3334620
